This passage reports B-score results from PubChem BioAssay AID641 (Vanderbilt High Throughput Screening Facility, 2007).

The campaign covered roughly 58,000 compounds. About 3,400 (5.9%) were called active. What follows is part of a selection rich in actives, with near analogues and random picks from the rest. A number with no mark means an inactive call.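 Rule for the calls: active = luminescence count or its row- and column-corrected plate score outside the 99.7% band of the plate's sample wells, on either side; inactive = the rest.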

The assay deals with D(1A) dopamine receptor (Homo sapiens) (UniProt P21728). As to the kind of experiment: D1 CRE-luciferase signal change, two-sided – cell-based, HEK293 D1, dopamine EC30, D1 allosteric modulator project, primary screen (AID 641). The conditions noted are these: dopamine EC30 potentiation, at 10 µM, actives deviate in either direction.
Chain of D(1A) dopamine receptor (Homo sapiens) (P21728 whole entry, looked up): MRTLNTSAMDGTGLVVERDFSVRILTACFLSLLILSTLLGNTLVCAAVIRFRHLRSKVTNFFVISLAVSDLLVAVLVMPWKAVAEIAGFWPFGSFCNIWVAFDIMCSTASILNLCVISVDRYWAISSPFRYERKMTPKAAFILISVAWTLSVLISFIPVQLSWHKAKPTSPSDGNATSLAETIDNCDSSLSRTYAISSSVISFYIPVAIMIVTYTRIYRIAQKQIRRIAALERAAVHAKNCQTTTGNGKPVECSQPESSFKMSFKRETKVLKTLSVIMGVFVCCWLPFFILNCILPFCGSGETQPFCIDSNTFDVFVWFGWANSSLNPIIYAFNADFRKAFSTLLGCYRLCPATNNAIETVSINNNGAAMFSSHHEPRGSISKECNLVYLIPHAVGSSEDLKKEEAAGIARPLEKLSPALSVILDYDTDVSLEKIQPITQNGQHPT
On to `CCOC(=O)N1CCN(CC(=O)c2ccc3c(c2)CCN3)CC1`, for which the B-score was -0.515.

On to `CNC(=O)CSc1nnc(CCc2ccccc2)n1-c1ccccc1`, for which the B-score was 0.762.

As for `Cc1cc2c(cc1C)NC(c1ccccn1)C1=C(CC(C)(C)CC1=O)N2` (centres undefined), the B-score was -0.653.

Turning to `c1ccc(-n2ncc3c2ncn2c(CSc4nc5ccccc5s4)nnc32)cc1`, the B-score was -0.538. Consider `COc1ccc(S(=O)(=O)N(C)CC(=O)Nc2ccc3c(c2)OCCO3)cc1OC`, for which the B-score is 3.86 (active).

For `O=C(COC(=O)c1ccc(Oc2ccccc2)cc1)Nc1nnc(-c2ccccc2)o1`, the B-score is -1.16.

`CCCCc1c(O)nc2n(c1=O)CCS2`: the B-score was 3.41 (active). Turning to `COCCn1nnnc1CN1CCC(NC(=O)Nc2cccc(OC)c2)CC1`, the B-score is -0.857. Consider `COc1ccccc1N1CCN(Cc2ccc(OC)c3ccccc23)CC1`, for which the B-score was -0.325.

In the case of `CCCc1[nH]nc2c1C(C1CC=CCC1)C(C#N)=C(N)O2` (centres undefined), the B-score was -0.104. Regarding `CCSC(C)CC1C/C(=N/O)c2c(C)noc2C1` (centres undefined), the B-score was 3.09. As to `N#CCCN1CCN(S(=O)(=O)c2ccc(S(=O)(=O)NC3CCCCC3)cc2)CC1`, the B-score is 3.08 (active). `CCC(=NC1CC(C)(C)NC(C)(C)C1)C1=C(O)CC(C)(C)CC1=O`: the B-score was -0.239. Regarding `COc1cccc2c(=O)n(CC(=O)N3CCCCCC3)ccc12`, the B-score is 0.116. The same measure for `Cn1c(=O)[nH]c(=O)c2c1nc(N1CCCCCC1)n2CC(=O)c1ccccc1`: 0.0681.

Regarding `CCn1c(SCC(=O)Nc2nc3ccc(OC)cc3s2)nnc1-c1ccoc1C`, the B-score is -0.00542.

With `O=C(O)C1CCCN(S(=O)(=O)c2cccc3cccnc23)C1` (centres undefined), the B-score is 0.0158. As to `c1csc(-c2nc(-c3ccncc3)no2)c1`, the B-score is 2.02.

In the case of `Cc1ccc(SCc2cc(=O)[nH]c(N3CCCCC3)n2)cc1`, the B-score was 1.14. With `CCSc1ncnc2c(C#N)c3n(c12)CCCCC3` the figure was 13.8 (active); with `N#Cc1nc(COc2ccc(-c3ccccc3)cc2)oc1NCc1cccnc1`, -1.5; with `CCC(=O)c1cc2c(cc1NC(=O)c1cccs1)OCCO2`, 1.41. With `COc1cccc(-c2nnc(NC(=O)c3ccc(S(=O)(=O)N(CC(C)C)CC(C)C)cc3)o2)c1`, the B-score was -2.79 (active). Turning to `CCCn1c(=O)c2[nH]c(C3CCCC3)nc2n(CCC)c1=O`, the B-score was 20 (active). With `Cc1c(C(=O)NCC2CCCO2)sc2nc(-c3ccccc3)cn12` (centres undefined), the B-score is 0.33. With `COc1cc(OC)c(NC(=O)c2ccc(Br)o2)cc1Cl` the figure was -0.284; with `COCCCNC(=O)c1c(F)c(F)c(F)c(F)c1F`, -0.712; with `COC(=O)Cn1c(=NC(=O)CSCC(=O)Nc2cc(C)on2)sc2ccccc21`, -0.763. The same measure for `COc1ccc(CCN(C)C(=O)C2CCCN(Cc3ccc(OC)c(OC)c3)C2)cc1OC` (centres undefined): 5.3 (active); for `O=C(NCCN1CCOCC1)c1ccc2c(c1)ncn2C1CCCC1`: -0.956; for `Cc1nc(Nc2ccc3c(c2)OCCO3)c2nnn(Cc3ccccc3Cl)c2n1`: -2.58.

As for `Cc1nnc(SCC(=O)NCc2ccccc2)s1`, the B-score is 0.474. Consider `CS(=O)(=O)N(CC(=O)N1CCOCC1)c1ccc2c3c(cccc13)CC2`, for which the B-score was 1.66. With `COc1ccc(C(=O)n2nc(-c3ccc(C)cc3)nc2N)cc1OC` the figure was 0.0973; with `Cc1ccc2nc(NCCCNC(=O)c3cnccn3)c(C#N)cc2c1`, 0.787. In the case of `CCc1nnc(NC(=O)CSc2nnc(-c3ccncc3)n2Cc2ccccc2)s1`, the B-score was -0.0482. The same measure for `CSCCC1NC2(C(=O)Nc3ccc(Cl)cc32)[C@@H]2C(=O)N(C3CCCC3)C(=O)[C@H]12` (some centres undefined): 0.395; for `O=C(Nc1ccc2c(c1)OCCO2)C1CCCN(c2ncccn2)C1` (centres undefined): -3.93 (active). Consider `COc1ccc(-n2ncc3c(N4CCc5ccccc54)ncnc32)cc1`, for which the B-score is -3.03 (active). Turning to `COc1ccc(C(=O)n2nc(-c3ccc(Cl)cc3)nc2N)cc1OC`, the B-score was 1.72. In the case of `O=c1/c(=C/c2ccc(CNS(=O)(=O)c3ccccc3)o2)sc2n1CCN=2`, the B-score is -0.139. As for `Cc1ccc(C)n1C(Cc1ccccc1)C(=O)O` (centres undefined), the B-score was 1.32.

Regarding `C=C1c2cc(CC)ccc2NC(=O)N1c1ccc(C)cc1`, the B-score was -1.84.

Consider `O=C(CSc1nc2ncccc2[nH]1)Nc1ccc2c(c1)OCCO2`, for which the B-score is 0.287.

As to `CCOC(=O)C1Cn2c(nc3c(c2=O)C(C)(CC)Cc2ccccc2-3)S1` (centres undefined), the B-score was -0.309.

On to `O=[n+]1c2c(n([O-])c3cc(Br)ccc31)CCC2`, for which the B-score was -0.651. `C/C(=C\C(=O)c1cccnc1)Nc1ccc(C)c(C)c1`: the B-score was 0.381. In the case of `CCCN1C(=O)C(NS(=O)(=O)c2ccc(N)cc2)(C(F)(F)F)C(C(=O)OC)=C1C` (centres undefined), the B-score was -0.0535. With `COc1cc2[nH]c(=S)n(Cc3ccc(C)o3)c(=O)c2cc1OC`, the B-score was 2.05. `Cn1c(=O)c2cn(-c3cccc4ccccc34)cc2n(C)c1=O`: the B-score was 3.56 (active). Regarding `O=C(NC1CCCCC1)C1CCCN(S(=O)(=O)c2cccs2)C1` (centres undefined), the B-score is 0.0829. Take `CCOC(=O)C1CCCN(C(=O)c2cncc(Br)c2)C1` (centres undefined): the B-score is 0.42.

In the case of `Cc1cccc(NC(=O)C2CCN(S(=O)(=O)c3cccc4cccnc34)CC2)c1`, the B-score is -1.64. With `COC(=O)C(C)C1Sc2ccccc2NC1=O` (centres undefined) the figure was 4.51 (active).

Take `CCC(C)(C)n1nnnc1C(c1ccccc1OC)N1CCSCC1` (centres undefined): the B-score was -0.522. Take `COC(=O)C1=CN(C)C=C(C(=O)OC)C1c1ccc(Cl)cc1Cl`: the B-score is 0.625. Take `O=C(CSc1nnc(-c2cccs2)n1Cc1ccco1)c1ccc2c(c1)OCO2`: the B-score is -1.01.

Turning to `O=C(NCc1ccco1)c1cccn2c(=O)c3cc(Br)ccc3nc12`, the B-score was -0.861. On to `O=C(Cn1cnc2c(nnn2-c2ccccc2)c1=O)N1CCC(Cc2ccccc2)CC1`, for which the B-score is -0.43. With `CCC1(C)Cc2c(sc3nc4n(c(=O)c23)CCCS4)CO1` (centres undefined), the B-score is 2.42 (active).

Take `COc1ccc(C(=O)Nc2nncs2)c(OC)c1`: the B-score was -0.602. Take `Nc1c(C(=O)NCc2ccccc2)nnn1Cc1cccc(Cl)c1`: the B-score was 0.392.

As to `C/C(O)=C\c1nc(=O)c2c(C)cc(C)nc2n1-c1ccccc1`, the B-score was 0.549. With `COC(=O)C1=C(C)NC(=O)NC1/C=C/c1ccccc1` (centres undefined) the figure was 0.394; with `Cc1nc(-c2ccc(NC(=O)c3cccs3)cc2)cs1`, -5.86 (active).

For the molecule `CCn1cc(C(=O)N2CC=C(c3ccccc3)CC2)c(=O)c2ccc(C)nc21`, the B-score was 1.17. With `COCC(C)N=CC1=C(O)CC(C)(C)CC1=O` (centres undefined) the figure was 0.0482; with `CC1Oc2ccccc2N(Cc2cccnc2)C1=O` (centres undefined), 6.15 (active); with `N/C(=N\c1nc2ccccc2o1)NC(=O)C(Cc1ccccc1)N1C(=O)c2ccccc2C1=O` (centres undefined), -0.0263. The same measure for `COc1ccccc1-c1nnc(SCC(=O)Nc2ccccc2)o1`: -1.39; for `c1ccc(CCC2=NCCn3cccc32)cc1`: -0.434. Regarding `CS(=O)(=O)NCc1ccc(C(=O)NCc2ccccc2)cc1`, the B-score was 0.452. Take `COc1ccc(CCNC(=O)CSc2nnc(-c3cccc(F)c3)o2)cc1OC`: the B-score was 0.506.

For `CN1c2ccccc2-c2nc3ccccc3n2C1c1ccco1` (centres undefined), the B-score was -2.57. As for `C/C(=C\C(=O)c1ccccc1)Nc1cccc(O)c1`, the B-score is 4.14 (active). In the case of `O=C(Nc1cccnc1)c1ccc2c(c1)OCO2`, the B-score is -0.0115. Turning to `Cn1c(SCc2c(F)cccc2Cl)nnc1-c1cnccn1`, the B-score is -0.043. The same measure for `N#Cc1nc(Cc2ccccc2)oc1NCCc1ccccc1`: 4.08 (active); for `Cc1cc(Cl)c(S(=O)(=O)NCc2cccnc2)cc1OCC(N)=O`: 0.213. Take `COc1ccc(C2CC(c3ccc(C)cc3)Nc3ncnn32)cc1` (centres undefined): the B-score is 0.317.

As to `COc1cc(-n2c(C)nc3cc(C(=O)NCc4ccco4)ccc32)cc(OC)c1OC`, the B-score is 0.213.

`CCOC(=O)c1cc2n(c1N)-c1ccccc1C2=O`: the B-score was 1.46.

On to `Cc1cc(C)c2nc(N3CCCC3)c(C#N)cc2c1`, for which the B-score is 0.082. With `CC(=O)N1CCc2cc(S(=O)(=O)Nc3ccccc3N3CCN(C)CC3)ccc21` the figure was -0.699. The same measure for `CCOc1cc(/C=N/O)cc(Br)c1OC`: 10.9 (active); for `O=C(c1ccco1)N1CCN(c2cccc(Cl)c2)CC1`: -0.482. As for `COc1ccc(S(=O)(=O)N2CCN(c3ncnc4c(-c5ccccc5)nsc34)CC2)cc1`, the B-score is -0.0486. The same measure for `COC(=O)Nc1c(C)n(C)n(-c2ccccc2)c1=O`: -1.4; for `O=S(=O)(c1cccs1)N1CCc2ccccc2C1`: 7.95 (active); for `O=C(Nc1nc2cc3c(cc2s1)OCCO3)c1cccc(S(=O)(=O)N2CCOCC2)c1`: -0.542.

`Cc1cc(C)n(-c2ccc(Cl)c(C(=O)O)n2)n1`: the B-score was -0.569. As for `Cc1ccc(C)c2[nH]c(=O)c(CCNC(=O)CC(C)C)cc12`, the B-score was -0.219. As for `O=C(CCC(=O)OCC(F)(F)C(F)F)NCc1ccccc1`, the B-score is 0.31. `CCc1ccc(N(CC)c2ncnc3nc[nH]c23)cc1`: the B-score was -4. Regarding `COc1nc(NCc2ccc(Cl)cc2)nc(OC)n1`, the B-score is 6.81 (active).

With `O=C(CCn1c(=O)[nH]c2ccccc2c1=O)NCCCN1CCN(c2cccc(Cl)c2)CC1`, the B-score is -1.82.

With `C=CCc1cccc2cc(C(=O)N3CCN(C(=O)OCC)CC3)c(=O)oc12`, the B-score is -0.147. The same measure for `OC(COc1cccc2ccccc12)CN1CCN(c2ccccn2)CC1` (centres undefined): -4.42 (active).

Turning to `Cc1nn2c3ccccc3nc2n(C)c1=O`, the B-score was 0.34.
